± gives the standard deviation of the averaged measurements.

This experiment relates to Drosophila ezoana antennal basiconic sensillum ab2. Put plainly: odor-evoked OSN spike response (post minus pre-stimulus); higher = stronger neuronal excitation. As to conditions: odor dilution: 10^-4. Here is the method:
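Single sensillum recordings from antennal basiconic sensilla of D. ezoana. A 500 ms pulse of odorant (10^-4 in mineral oil or DMSO) was delivered; the response is the change in action potential frequency between the 1 s pre- and post-stimulus windows (spikes/s).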
For `CC(C)=O` [acetone], the “odor-evoked OSN spike response” value came out at 73.7 ± 37 spikes/s.

Source of the values: the supplement of paper PMC10477191.
